Assay results as given in the supplement of paper PMC9262897, “Low-cost anti-mycobacterial drug discovery using engineered E. coli” (Nature Communications, 2022).
Where a name gives a salt, the structure may show the parent alone. ± gives the standard deviation of the averaged measurements.

Tests used:
Test in all cases: growth (OD600 after 10 h); higher = more growth (less inhibition)
[1] = system: E. coli TESEC Alr+ wild-type control; settings: compound 0.1 mM; raw OD600 reference: median of DMSO wells 0.241, cell-free background 0.041
Protocol: (§1)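 TESEC Mtb Alr E. coli, or the Alr+ wild-type control, in 384-well plates with Prestwick library compounds at 0.1 mM and 1% DMSO, across arabinose induction levels of 1E3 to 1E7 nM. Growth is read as OD600 after 10 h at 37 °C in triplicate biological replicates.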

E. coli TESEC Mtb Alr [2] = settings: compound 0.1 mM
Protocol: as §1

E. coli TESEC Mtb Asd = settings: compound 0.1 mM
Protocol: (§2)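 TESEC E. coli strains in which the native enzyme is deleted and replaced by arabinose-inducible Mtb Asd, DapB, CysH or TrpD, each grown in its selective medium. Strains were screened against the Prestwick library at 0.1 mM and 1% DMSO in 384-well format at low and high arabinose induction. Growth is read as OD600 after 10 h in triplicate.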

E. coli TESEC Mtb DapB = settings: compound 0.1 mM
Protocol: as §2

[3] = system: E. coli TESEC Alr+ wild-type control; settings: compound 0.1 mM; raw OD600 reference: median of DMSO wells 0.49, cell-free background 0.052
Protocol: (§3)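 TESEC Mtb Alr E. coli (ΔaraC ΔtolC ΔentC Δalr ΔdadX, arabinose-inducible Mtb Alr) or the Alr+ wild-type control strain, grown in defined M9-fructose medium without D-alanine in 96-well plates with Prestwick library compounds at 0.1 mM and 1% DMSO. Low Alr induction is 0.1 µM arabinose and high induction is 10 mM arabinose.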

E. coli TESEC Mtb Alr [4] = settings: compound 0.1 mM; remark: listed apart in the source
Protocol: as §3

[5] = arabinose 1000 nM, raw OD600 reference: median of DMSO wells 0.294, cell-free background 0.041
[6] = arabinose 10000 nM, raw OD600 reference: median of DMSO wells 0.264, cell-free background 0.041
[7] = arabinose 100000 nM, raw OD600 reference: median of DMSO wells 0.201, cell-free background 0.041
[8] = arabinose 1000000 nM, raw OD600 reference: median of DMSO wells 0.193, cell-free background 0.041
[9] = arabinose 10000000 nM, raw OD600 reference: median of DMSO wells 0.146, cell-free background 0.041
[10] = arabinose induction (level): High, raw OD600 reference: median of DMSO wells 0.331, cell-free background 0.041
[11] = arabinose induction (level): Low, raw OD600 reference: median of DMSO wells 0.417, cell-free background 0.041
[12] = arabinose induction (level): High, raw OD600 reference: median of DMSO wells […], cell-free background 0.041
[13] = arabinose induction (level): Low, raw OD600 reference: median of DMSO wells 0.227, cell-free background 0.041
[14] = arabinose 100 nM, raw OD600 reference: median of DMSO wells 0.413, cell-free background 0.052
[15] = arabinose 10000000 nM, raw OD600 reference: median of DMSO wells […], cell-free background 0.052

Row | SMILES | growth [1] | growth (E. coli TESEC Mtb Alr [2]; [5]) | growth (E. coli TESEC Mtb Alr [2]; [6]) | growth (E. coli TESEC Mtb Alr [2]; [7]) | growth (E. coli TESEC Mtb Alr [2]; [8]) | growth (E. coli TESEC Mtb Alr [2]; [9]) | growth (E. coli TESEC Mtb Asd; [10]) | growth (E. coli TESEC Mtb Asd; [11]) | growth (E. coli TESEC Mtb DapB; [12]) | growth (E. coli TESEC Mtb DapB; [13]) | growth [3] | growth (E. coli TESEC Mtb Alr [4]; [14]) | growth (E. coli TESEC Mtb Alr [4]; [15])
1 | Cn1c(=O)c2[nH]cnc2n(C)c1=O [Aminophylline] | 0.246 ± 0.005 | 0.292 ± 0.012 | 0.262 ± 0.0083 | 0.196 ± 0.0098 | 0.195 ± 0.0022 | 0.134 ± 0.0058 | 0.287 ± 0.065 | 0.457 ± 0.018 | 0.226 ± 0.017 | 0.234 ± 0.023 | 0.513 ± 0.08 | 0.406 ± 0.015 | 0.355 ± 0.019
2 | NCCc1ccc(O)c(O)c1 [Dopamine hydrochloride] | 0.1987 ± 0.0012 | 0.27 ± 0.012 | 0.274 ± 0.0041 | 0.201 ± 0.021 | 0.197 ± 0.022 | 0.144 ± 0.009 | 0.335 ± 0.051 | 0.281 ± 0.036 | 0.174 ± 0.0035 | 0.202 ± 0.032 | 0.624 ± 0.051 | 0.4196 ± 0.0037 | 0.333 ± 0.0035
3 | CO/N=C(\C(=O)N[C@@H]1C(=O)N2C(C(=O)O)=C(C[N+]3(C)CCCC3)CS[C@H]12)c1csc(N)n1 [Cefepime hydrochloride] | 0.0426 ± 0.00078 | 0.0381 ± 0.00085 | 0.0472 ± 0.0016 | 0.03857 ± 0.00031 | 0.0612 ± 0.0025 | 0.048 ± 0.00053 | 0.197 ± 0.017 | 0.188 ± 0.012 | 0.182 ± 0.0028 | 0.173 ± 0.011 | 0.0488 ± 0.0038 | 0.0455 ± 0.00017 | 0.0731 ± 0.0077
4 | CN(C)CCN(Cc1ccc(Cl)cc1)c1ccccn1 [Chloropyramine hydrochloride] | 0.189 ± 0.0042 | 0.245 ± 0.0086 | 0.265 ± 0.0041 | 0.201 ± 0.0069 | 0.148 ± 0.0046 | 0.128 ± 0.006 | 0.171 ± 0.017 | 0.43 ± 0.013 | 0.185 ± 0.02 | 0.208 ± 0.016 | 0.432 ± 0.016 | 0.399 ± 0.0085 | 0.314 ± 0.012
5 | CC1c2cccc(O)c2C(O)=C2C(=O)C3(O)C(O)=C(C(N)=O)C(=O)C(N(C)C)C3C(O)C21 (stereo not given) [Doxycycline hydrochloride] | 0.0447 ± 0.00093 | 0.0433 ± 0.002 | 0.0456 ± 0.001 | 0.04713 ± 0.00031 | 0.0487 ± 0.0075 | 0.0461 ± 0.0007 | 0.0572 ± 0.0053 | 0.0534 ± 0.0016 | 0.0563 ± 0.00081 | 0.0531 ± 0.0036 | 0.0579 ± 0.0011 | 0.0647 ± 0.0031 | 0.0602 ± 0.0014
6 | CCCC1O[C@@H]2C[C@H]3[C@@H]4CCC5=CC(=O)C=C[C@]5(C)[C@H]4[C@@H](O)C[C@]3(C)[C@]2(C(=O)CO)O1 (stereo not given in full) [Budesonide] | 0.1456 ± 0.0011 | 0.187 ± 0.0064 | 0.247 ± 0.0047 | 0.166 ± 0.015 | 0.112 ± 0.0012 | 0.141 ± 0.0021 | 0.309 ± 0.023 | 0.31 ± 0.025 | 0.167 ± 0.0066 | 0.231 ± 0.0093 | 0.449 ± 0.02 | 0.4337 ± 0.004 | 0.269 ± 0.0039
7 | CCCNC(=O)NS(=O)(=O)c1ccc(Cl)cc1 [Chlorpropamide] | 0.255 ± 0.0063 | 0.301 ± 0.007 | 0.25 ± 0.0077 | 0.23 ± 0.048 | 0.184 ± 0.008 | 0.141 ± 0.0057 | 0.392 ± 0.035 | 0.409 ± 0.057 | 0.234 ± 0.032 | 0.231 ± 0.0079 | 0.525 ± 0.065 | 0.396 ± 0.02 | 0.3521 ± 0.0031
8 | CN(C)CCCC1(c2ccc(F)cc2)OCc2cc(C#N)ccc21 (stereo not given) [Citalopram Hydrobromide] | 0.207 ± 0.0054 | 0.272 ± 0.011 | 0.25 ± 0.0072 | 0.173 ± 0.0067 | 0.155 ± 0.0054 | 0.138 ± 0.0049 | 0.289 ± 0.024 | 0.397 ± 0.051 | 0.191 ± 0.022 | 0.211 ± 0.017 | 0.476 ± 0.068 | 0.4152 ± 0.0024 | 0.321 ± 0.017
9 | c1ccc2c(CC3=NCCN3)cccc2c1 [Naphazoline hydrochloride] | 0.231 ± 0.0088 | 0.26 ± 0.032 | 0.268 ± 0.0057 | 0.191 ± 0.019 | 0.189 ± 0.0029 | 0.147 ± 0.0052 | 0.238 ± 0.042 | 0.333 ± 0.048 | 0.184 ± 0.011 | 0.21 ± 0.016 | 0.549 ± 0.075 | 0.41 ± 0.0069 | 0.323 ± 0.018
10 | CCn1cc(C(=O)O)c(=O)c2cc(F)c(N3CCN(C)CC3)cc21 [Pefloxacine] | 0.0478 ± 0.00026 | 0.0453 ± 0.00047 | 0.0396 ± 0.00047 | 0.0454 ± 0.0017 | 0.04 ± 0.00096 | 0.05157 ± 0.0004 | 0.0645 ± 0.0063 | 0.0631 ± 0.0043 | 0.0696 ± 0.0096 | 0.0585 ± 0.002 | 0.0507 ± 0.0001 | 0.0539 ± 0.00064 | 0.0515 ± 0.00064
11 | CN(Cc1cnc2nc(N)nc(N)c2n1)c1ccc(C(=O)N[C@@H](CCC(=O)O)C(=O)O)cc1 (racemic) [Amethopterin (R,S)] | 0.213 ± 0.01 | 0.273 ± 0.0079 | 0.224 ± 0.011 | 0.206 ± 0.049 | 0.14 ± 0.0075 | 0.144 ± 0.0042 | 0.213 ± 0.024 | 0.368 ± 0.029 | 0.192 ± 0.033 | 0.204 ± 0.022 | 0.0999 ± 0.0032 | 0.244 ± 0.13 | 0.125 ± 0.0053
12 | CC(C(=O)O)c1ccc(C(=O)c2ccccc2)s1 (stereo not given) [Tiaprofenic acid] | 0.22 ± 0.012 | 0.253 ± 0.021 | 0.246 ± 0.0058 | 0.201 ± 0.019 | 0.205 ± 0.0076 | 0.143 ± 0.006 | 0.386 ± 0.077 | 0.285 ± 0.099 | 0.182 ± 0.009 | 0.178 ± 0.015 | 0.502 ± 0.059 | 0.382 ± 0.02 | 0.35 ± 0.019
13 | COc1nc(C)nc(Cl)c1NC1=NCCN1 [Moxonidine] | 0.241 ± 0.011 | 0.298 ± 0.014 | 0.262 ± 0.0065 | 0.18 ± 0.013 | 0.187 ± 0.0025 | 0.133 ± 0.0069 | 0.248 ± 0.033 | 0.434 ± 0.025 | 0.209 ± 0.016 | 0.254 ± 0.017 | 0.567 ± 0.019 | 0.411 ± 0.015 | 0.342 ± 0.02
14 | N[C@@H](Cc1cc(I)c(Oc2ccc(O)c(I)c2)c(I)c1)C(=O)O [Liothyronine] | 0.18 ± 0.012 | 0.211 ± 0.012 | 0.2 ± 0.0047 | 0.177 ± 0.0039 | 0.134 ± 0.0031 | 0.162 ± 0.003 | 0.32 ± 0.038 | 0.152 ± 0.017 | 0.232 ± 0.0046 | 0.264 ± 0.017 | 0.36 ± 0.023 | 0.373 ± 0.035 | 0.272 ± 0.015
15 | O=C1O[C@H]([C@@H](O)CO)C(O)=C1O [Ascorbic acid] | 0.255 ± 0.0052 | 0.303 ± 0.0086 | 0.249 ± 0.007 | 0.22 ± 0.043 | 0.186 ± 0.0041 | 0.157 ± 0.0037 | 0.374 ± 0.076 | 0.445 ± 0.06 | 0.187 ± 0.0051 | 0.209 ± 0.0043 | 0.483 ± 0.056 | 0.387 ± 0.024 | 0.35 ± 0.028
